“And” between values parts separate entries of the source, which are not always exact repeats. Equal values may be shown once. This is part of a sample that, as a whole, favours compounds with a hit. Of some 83,000 tested, about 20% had one in any assay.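 Growth was measured after 48 h exposure to one concentration of compound in 96-well plates. Values under 10 count as active.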 Values without a mark were called inactive. The source made the active and inactive calls.
Legend:
Assay in all cases: NCI-60 one-dose screen, 48 h (100 = growth as untreated, 0 = no growth, -100 = all killed)
Details in all cases: 10 µM unless noted
SR leukemia = tested on: SR leukemia
RPMI-8226 leukemia = tested on: RPMI-8226 leukemia
OVCAR-8 ovarian = tested on: OVCAR-8 ovarian
OVCAR-5 ovarian = tested on: OVCAR-5 ovarian
OVCAR-4 ovarian = tested on: OVCAR-4 ovarian
IGROV1 ovarian = tested on: IGROV1 ovarian
OVCAR-3 ovarian = tested on: OVCAR-3 ovarian
HS 578T breast = tested on: HS 578T breast
NCI/ADR-RES ovarian = tested on: NCI/ADR-RES ovarian
SK-OV-3 ovarian = tested on: SK-OV-3 ovarian

SMILES | growth (SR leukemia) | growth (RPMI-8226 leukemia) | growth (OVCAR-8 ovarian) | growth (OVCAR-5 ovarian) | growth (OVCAR-4 ovarian) | growth (IGROV1 ovarian) | growth (OVCAR-3 ovarian) | growth (HS 578T breast) | growth (NCI/ADR-RES ovarian) | growth (SK-OV-3 ovarian)
N=c1sc2ccccc2n1CC(=O)O | 106% | 93.7% | 4.81% (active) | 110% | 115% | 107% | 114% | 92% | 108% | –
C#CCOC(=O)C(N)CS (stereo not given) | 102% | 102% | 110% | 79.9% | 101% | 104% | 103% | 137% | 102% | –
CN(C)CC(CN(C)C)C(O)c1ccccc1 (stereo not given) | 111% | 108% | 104% | 106% | 102% | 106% | 115% | 108% | 100% | –
CCOC(=O)C1=C(C)NC(C)=C(C(=O)OCC)C1 | 101% and 105% | 92.6% and 99.2% | 121% and 96.9% | 104% and 92.4% | 101% and 90.2% | 100% and 112% | – | 101% and 94% | 114% and 105% | –
O=P(O)(O)OC1C(OP(=O)(O)O)C(OP(=O)(O)O)C(OP(=O)(O)O)C(OP(=O)(O)O)C1OP(=O)(O)O.[Cu+2] (stereo not given) | 81.4% | 101% | 76.8% | 155% | 110% | 86.9% | 123% | 92.4% | 97.3% | –
O=c1[nH]c(=S)[nH]n1C(=S)n1[nH]c(=S)[nH]c1=O | 99.7% | 99% | 101% | 105% | – | 101% | 110% | 98.5% | 95.2% | 109%
N=C(N)N1CCc2ccccc2C1 | 75.1% and 93.9% | 74.5% and 80.8% | 89.9% and 103% | 88.4% | 95.4% and 117% | 102% | 104% and 101% | 85.9% and 98.4% | 92.9% and 114% | –
CCCCCCC(C)CC1=C(O)c2ccccc2C(=O)C1=O (stereo not given) | 61.7% | 37.6% | 56.6% | 62.4% | 46.3% | 41.5% | 46.5% | 75.3% | 50.2% | –
CC(=O)c1cccc(OC(=O)c2ccccc2)c1 | 65.6% | 100% | 99% | 104% | 92.7% | 114% | 124% | 105% | 96% | –
COc1ccc([N+](=O)[O-])cc1OC | 89.4% and 108% | 106% | 89.6% and 94.5% | 101% and 98.3% | 104% | 111% and 109% | 113% and 114% | 112% and 132% | 102% and 104% | –
CCC(=O)Oc1ccc(OCc2ccccc2)cc1 | 80.9% and 97.4% | 89.6% and 90.6% | 87.7% and 69.1% | 113% and 119% | – | 92.8% and 82% | 95% and 104% | 98.3% and 97.3% | 66.6% and 65% | 105% and 101%
CCCCOC1NC(=O)NC(=O)C1(F)C(=O)OCC (stereo not given) | 37.9% | 71.8% and 53.1% | 89.6% and 66.6% | 96.5% and 91.9% | 98.9% and 75.8% | 103% and 87.6% | 77.3% and 65.7% | 101% and 115% | 93.7% and 77.1% | –
Cc1onc(-c2c(F)cccc2Cl)c1-c1ncc(-c2ccc(Cl)cc2)o1 | 11% | 26.2% and 23.4% | 55.7% and 35.5% | 73.5% and 68.1% | 80.9% and 47.9% | 49.1% and 33.3% | 63.4% and 45.9% | 84.8% and 57.3% | 57.4% and 27.2% | –
O=[N+]([O-])c1ccc(N/N=C/C2CCCCCC2)c([N+](=O)[O-])c1 | 82.9% | 90.3% | 102% | 99.1% | 98.5% | 91% | – | 96.9% | 104% | –
O=C(O)/C=C/C=C/c1ccccc1 | 104% and 109% | 112% and 99.7% | 102% and 109% | 103% and 96.8% | 116% and 108% | 105% and 110% | 124% and 98.8% | 109% and 108% | 111% and 102% | –
NNc1ncnc2cccc(Cl)c12 | 108% | 94.9% | 95.2% | 97.5% | 114% | 102% | 119% | 98.4% | 102% | –
CN(C=O)c1ccccc1 | 101% | 91% | 96.6% | 100% | 85.3% | 102% | 110% | 100% | 97.4% | –
O=C(OCc1ccccc1)c1ccccc1 | 104% and 86.5% | 99.5% | 101% and 95.7% | 102% and 91.7% | 108% | 120% and 87.4% | – | 105% | 107% and 99.7% | –
Cc1ccc([N+](=O)[O-])cc1Br | 83% | 108% | 91.1% | 89.9% | 105% | 113% | 107% | 94.8% | 108% | –
COC(=O)c1nc(N)nc(C(=O)OC)c1C(=O)c1cccc2ccccc12 | 105% | 109% | 117% | 103% | 108% | 117% | 132% | 108% | 103% | –
Cc1cc(Cl)nc(Nc2ccccc2)n1 | 97.7% | 117% | 102% | 103% | 100% | 100% | 95.5% | 99.6% | 100% | –
CC(=O)Nc1cscc1NC(C)=O | 90.1% | 95.8% | 107% | 91.9% | 100% | 99.2% | – | 103% | 98.9% | 103%
Clc1ccc2sc(-c3ccccc3)nc2c1 | 83.1% | 97% | 87.9% | 120% | – | 101% | 98.6% | 68.7% | 100% | 83.6%
Cc1cc(O)c(C(C)C)cc1N=O | 110% | 97.2% | 102% and 92.1% | 101% and 108% | 109% and 111% | 124% and 112% | 109% and 88.8% | 104% and 114% | 98.7% and 106% | –
CNc1ccc(O)cc1 | 126% | 102% and 87.4% | 96.7% and 106% | 114% and 107% | 94.5% and 106% | 135% and 119% | 113% and 114% | 115% and 142% | 114% and 102% | –

SMILES | growth (SR leukemia) | growth (RPMI-8226 leukemia) | growth (OVCAR-8 ovarian) | growth (OVCAR-5 ovarian) | growth (OVCAR-4 ovarian) | growth (IGROV1 ovarian) | growth (OVCAR-3 ovarian) | growth (HS 578T breast) | growth (NCI/ADR-RES ovarian) | growth (SK-OV-3 ovarian)
CCCC(=O)Oc1ccc2ccccc2c1 | 110% | 94.4% | 94.6% | 117% | 105% | 106% | – | 92.7% | 102% | –
Nc1nc(N)c2cc(S(=O)(=O)c3ccccc3)ccc2n1 | 22% and 47.4% | 51% and 54.5% | 38% and 43.5% | 39.2% and 75.8% | 54% | 36.6% and 58.6% | 53.9% and 59.7% | 65.8% and 73.4% | 41.2% and 50.2% | –
COc1ccc(S(=O)(=O)c2ccc(F)cc2)cc1 | 87.4% | 80.7% | 97.3% | 99.9% | 100% | 120% | 107% | 93.9% | 95.3% | –
Cc1cccc(Cl)c1N | 98.9% | 120% | 96.1% | 110% | – | 153% | 117% | 87.6% | 101% | –
COC1C(OC(N)=O)C(O)C(Oc2ccc3c(O)c(NC(=O)c4ccc(O)c(CC=C(C)C)c4)c(=O)oc3c2C)OC1(C)C (stereo not given) | 84% and 80% | 99.5% and 80.1% | 103% | 86.8% and 91.4% | – | 137% and 129% | 97.3% and 90.6% | 89.4% and 102% | 106% and 97.1% | 112% and 121%
COc1ccc2oc3c(ccc[n+]3C)c(=O)c2c1 | 119% | 104% | 96.5% | 98.9% | – | 108% | 109% | 99.8% | 108% | 99.7%
CCNC1=CC(=O)c2ncccc2C1=O | 50.9% | 66.4% | 51.9% | -53.7% (active) | – | 63.2% | – | -15.9% (active) | 56% | –
NCCCCCC(=O)O | 108% and 79.8% and 111% | 99.6% and 94.5% | 103% [middle of 4 runs] | 98.2% [middle of 4 runs] | – | 116% and 101% | – | 110% [middle of 4 runs] | 109% [middle of 4 runs] | 103% [middle of 4 runs]
O=C(c1ccccc1)C1(Br)CCCCC1 | 149% | 98.9% | 103% | 97% | – | 97.2% | 112% | 97.3% | 91.5% | 108%
CCN(CC)CCO/N=C1\CC(c2ccc(OC)c(OC)c2)Oc2ccccc21 (stereo not given) | 98.5% | 87.8% | 102% | 95.4% | – | 88.8% | 111% | 90.3% | 89.6% | 96.5%
OCCSc1ccc(Cl)cc1 | 117% and 99.7% | 122% and 84.6% | 111% and 103% | 105% and 91.1% | – | 109% and 93.6% | – | 101% | 108% and 102% | 112% and 86.9%
CCCCCCCCCCCCCCCCC(=O)O | 94.3% | 99.4% | 103% | 117% | – | 107% | 115% | 100% | 100% | 116%
CCn1c2ccc(N(C)C)cc2c2cc(N(C)C)ccc21 | 94% | 80.4% | 97.3% | 99.6% | – | 107% | – | 107% | 98.5% | 94.8%
COC(=O)CCOc1ccccc1 | 99.5% | 92.7% | 91.1% | 113% | – | 68.9% | 97% | 195% | 108% | 106%
CC1(C)OC(=O)C(=Cc2ccc(C#N)cc2)C(=O)O1 | 93.5% and 89% | 101% and 103% | 94.5% and 97.8% | 107% and 113% | – | 107% and 105% | 111% and 105% | 99.3% and 104% | 106% and 110% | –
CC(C)(C(=O)c1cccnc1)c1cccnc1 | 84.7% | 97% and 92.1% | 106% and 104% | 93.5% and 94.5% | – | 107% and 103% | 112% and 118% | 94.8% and 110% | 106% and 67.8% | –
CC1OS(=O)OC1C (stereo not given) | 93.5% | 105% and 106% | 101% and 97.9% | 102% and 97.6% | – | 105% | 103% and 106% | 98.3% | 107% and 99.7% | 99.6% and 118%
O=c1[nH]nnc2cc(Cl)ccc12 | 117% and 102% | 112% and 109% | 95.2% and 98.2% | 103% and 96.5% | – | 104% and 116% | – | 126% and 123% | 106% and 97.5% | 114% and 117%
COC(=O)c1nc(=S)[nH]c(C(=O)OC)c1C(=O)c1ccc(OC)cc1 | 105% | 111% | 109% | 103% | – | 99.9% | 119% | 76.1% | 99.8% | 149%
OCc1cccc(F)c1 | 71.1% | 113% | 85.3% | 70.7% | – | 79.6% | – | 124% | 76.5% | 91.7%
Cc1cc(=NO)cc(C)n1O | 72.5% | 103% | 111% | 117% | – | 114% | – | 103% | 114% | –
CCOC(=N)c1ccc(C(=N)OCC)cc1 | 91.7% | 109% | 105% | 105% | – | 111% | 124% | 96.8% | 104% | 93.2%
CC(CN(C)C)CN1c2ccccc2Sc2ccccc21 (stereo not given) | 79.1% and 96.2% and 45.7% | 74.9% | 95.7% and 109% and 101% | 88.9% and 79.7% | – | 73.5% and 92% | 114% and 98.6% and 90.7% | 77.5% and 91.1% and 67.1% | 79.2% and 85.1% and 81.4% | 97.2% and 95.8% and 101%
COc1ccc(-n2[nH]c3c(cnc4ccccc43)c2=O)cc1 | – | 75.7% and 106% | 101% and 99.7% | 107% and 108% | 111% and 97.6% | 87.6% and 115% | 100% and 116% | 117% and 97.5% | 78.5% and 101% | 105% and 99.4%

— PubChem BioAssay (NCI)
